Source: PubChem
Rows were chosen to be rich in hits. Some 2.3% of all compounds tested hit in one or more screens of this group.
ATXN2 expr inh – reduces ATXN2 reporter expression in HEK-293 cells. HEK-293 ATXN2-luciferase reporter, luminescence, 24 h. Potency, µM (titrated, usually from 57 µM), for inactives: top-dose activity change, negative = inhibition, hits mostly inhibitors. 360,000 compounds, 0.72% hits. AID 1745845; note: % is set by controls: 0 for no effect and ±100 for the full control effect; nearly all actives have a fitted effect of over 55% in size
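ATXN2-luciferase reporter cells (luciferase flanked by upstream and downstream ATXN2 gene portions) were treated 24 h at 37 °C with compounds at up to 57 uM. SteadyGlo luminescence gave expression; GF-AFC fluorescence gave viability.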
ATXN viability – viability counter-screen for ATXN expression inhibitors. S2 cells (HEK-293 line with an ATXN2-luciferase reporter) viability, CellTiter-Fluor protease fluorescence, 24 h. Potency, µM (doses to about 56.7 µM), usual class: cytotoxic. 400,000 compounds, 0.49% hits; note: nearly all actives have a fitted effect of over 40% in size
HepG2 viability – counter-screen for TGF-b inhibitors: cytotoxicity in HepG2 cells. 410,000 compounds, 0.76% hits. Potency, µM (series often up to 46.1 µM), without a hit: top-dose activity change, negative = cytotoxicity, actives largely listed as cytotoxic. HepG2 CAGA-GFP viability, ATP luminescence, 18 h
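HepG2 CAGA-GFP cells (1000/well, DMEM with 1% FBS) received compound, then TGF-beta at 500 pg/mL final, and were incubated 18 hours at 37 degrees C. Viability was read by CellTiter-Glo luminescence. Media-only wells were set as complete cell-killing and DMSO as no toxicity.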
TGFb SMAD3 inh – TGF-b pathway inhibition; 410,000 compounds, 1.2% hits; Potency, µM (highest dose often 46.1 µM), for inactives: at the top dose activity, negative = inhibition, usual class: inhibitors; HepG2 CAGA-GFP TGF-b/SMAD3 reporter, GFP fluorescence, 18 h; TGF-beta stimulated, 500 pg/mL final; note: % is set by controls: 0 for no effect and ±100 for the full control effect; nearly all actives have a fitted effect of over 65% in size
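Cell-based qHTS in HEPG2 carrying a CAGA-GFP Smad reporter; compounds added before 500 pg/mL final TGF-beta, 18 h incubation at 37 degrees C, GFP fluorescence quantified per cell by imaging cytometry.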
* = called active by the depositor; i = inactive; ? = inconclusive; / = not tested or not shown; ! = not confirmed by another sample; [ ] = dose if it differs, or a comment. Calls come from the whole dose curve; as a rule, active = well fitted curve in the direction sought with a large enough effect; inconclusive = small, poorly fitted or top-dose-only effect, or another doubt; inactive = no such curve, though single readings can be large; an effect the other way counts as inactive or inconclusive. Potency is the fitted concentration of half-maximal effect.

SMILES	ATXN2 expr inh	ATXN viability	HepG2 viability	TGFb SMAD3 inh
O=[N+]([O-])c1ccc(-[n+]2ccc3ccccc3c2)c([N+](=O)[O-])c1	?	11µM*	13µM*	5µM*
O=C(C[n+]1cccc(Br)c1)c1ccc(O)c(O)c1	/	/	-22%	0%
C[N+]1(CC(=O)c2ccc(Cl)cc2)CCOCC1	/	/	5%	11%
CCOC(=O)[C@H](CCc1ccccc1)N[C@@H](C)C(=O)N(CC(=O)O)C1Cc2ccccc2C1	-4%	i	/	/
O=C(/C(=C/O)N=Nc1cccc(C(F)(F)F)c1)c1ccccc1	?	i	-6%	?
CC(C)[n+]1ccn(C2=C([O-])c3ccccc3C(=O)/C2=N\S(=O)(=O)c2ccccc2)c1	-41%	i	-128%	20µM*
COc1ccc(-n2c(C)cc(C(=O)CCl)c2C)cc1	30µM*	27µM*	22µM*	?
CN1CCN(CC#CCn2c3ccccc3c3ccccc32)CC1	25µM*	?	-36%	-27%
Fc1ccc(F)c(Nc2c3c(nc4ccc(Cl)cc24)CCC3)c1	?	?	18µM*	?
CC(C)=C[C@@H]1C[C@H](C)[C@H]2CC[C@H](C)c3c(O)c(O)c(C)c1c32	-1%	i	-42%	-10%
CCC1CC=CC2C1C(=O)N(Cc1ccccc1)C2c1cc(C)ccc1F (stereo not drawn)	/	/	-48%	?
COCCCNC(=O)C[C@H]1C[C@H](C(=O)N(C(C)C)C(C)C)[C@@]2(C)c3[nH]c4cc(-c5ccco5)ccc4c3CCN2C1=O	-18%	i	-22%	11µM*
COCc1cc(CN2CCCC2)c(O)c2ncccc12	?	?	-26%	?
COc1cc(C(=O)NCCc2csc(-c3ccc(Cl)cc3)n2)cc(OC)c1OC	20µM*	/	8%	-14%
COc1ccc(/C=C/c2nccc3c2[nH]c2ccccc23)cc1	/	/	-39%	-11%
COc1ccc(/C=N/Nc2nccnc2Cl)c(OC)c1	37%	i	-41%	20%
Cc1nc2c(=O)n(C)c(=O)n(C)c2nc1Cl	?	30µM*	11µM*	7.1µM*
CSc1ncccc1C(=O)N1CCN(S(=O)(=O)c2cc(C)ccc2C)CC1	1%	i	-29%	13%
CCCCc1ccc(NC(=S)NCc2ccc(OC)cc2)cc1	/	i	-40%	10µM*
CC1(C)CC[C@]2(C(=O)O)CC[C@]3(C)C(=CC[C@@H]4[C@@]5(C)CC[C@H](O[C@@H]6O[C@H](C(=O)O)[C@@H](O)[C@H](O[C@@H]7OC[C@H](O)[C@H](O)[C@H]7O)[C@H]6O)C(C)(C)[C@@H]5CC[C@]43C)[C@@H]2C1	11µM*	11µM*	3.5µM*	3.2µM*
CCn1c([N+](=O)[O-])nc2c1c(=O)[nH]c(=O)n2C	/	/	-126%	10µM*
C=C[C@]1(C)C=C2C(=O)[C@@]3(O)OC(=O)[C@@]4(CCCC(C)(C)[C@H]34)[C@@]2(O)CC1	1.6µM*	1.8µM*	5.6µM*	?
O=C(Nc1ccccc1F)c1ccc([N+](=O)[O-])s1	-25%	i	-68%	?
COC(=O)c1c(NC(=O)COc2ccc(OC)cc2)sc2c1CCC(C)C2 (stereo not drawn)	?	?	-100%	13µM*
Cc1ccc(C)c(OCCC(=O)Nc2cc(S(=O)(=O)N3CCCCC3)ccc2C)c1	-38%	i	1%	-4%
SMILES	ATXN2 expr inh	ATXN viability	HepG2 viability	TGFb SMAD3 inh
Cc1ccc(C)c(C(=O)C[n+]2cccc(Br)c2)c1	/	/	-9%	4%
Cc1cccc(NC(=O)Cn2nnc(C(=O)NCc3cccs3)c2N)c1C	-7%	i	18µM*	1%
Brc1ccccc1OCCOCCOc1cccc2cccnc12	35%	i	-28%	-21%
O=C(Nc1nc(-c2ccccc2)cs1)c1ccc(N2CCOCC2)c([N+](=O)[O-])c1	13µM*	?	-24%	-16%
CC1(Cc2ccc(OC(F)(F)F)cc2)C(=O)Nc2ccc(S(=O)(=O)NC3CCCCC3)cc21 (stereo not drawn)	?	?	11µM*	?
OC1(c2ccc(Br)cc2)CCN(Cc2cccc(Br)c2)CC1	/	i	11µM*	?
Cc1cc(SCC(=O)N/N=C/c2ccc(O)cc2O)nc2ccccc12	13µM*	i	-12%	-11%
Cc1nc2c(-c3ccc(Cl)cc3)c(C)[nH]n2c(=O)c1Cc1ccccc1	?	?	10µM*	11µM*
CCN1CCN(Cc2ccc(NC(=O)c3ccc(C)c(NC(=O)C(=O)c4c[nH]c5ccccc45)c3)cc2C(F)(F)F)CC1	14µM*!	14µM*	16µM*!	18µM*
O=C(Nc1cc(S(=O)(=O)N2CCOCC2)ccc1N1CCOCC1)c1ccc([N+](=O)[O-])s1	-36%	i	-4%	?
CCCn1c(CC)nc([N+](=O)[O-])c1S(=O)(=O)c1ccccc1	?	/	11µM*	?
Cc1cccc(OCC(=O)Nc2ccc(O)c(-c3nc4ccccc4o3)c2)c1	/	/	6%	5%
O=C(Nc1ccc(F)c(C(F)(F)F)c1)Nc1nnc(-c2ccncc2)s1	-12%	/	/	/
Cn1cc([N+](=O)[O-])c(C(=O)Nc2ccc(-c3nc4ccccc4[nH]3)cc2)n1	-4%	i	-21%	?
Cc1cc(-c2ccc(S(=O)(=O)Nc3ccc(Br)c(C)c3)s2)on1	/	/	-51%	13µM*
CC1=C(C(=O)O)N2C(=O)[C@@H](NC(=O)[C@@H](N)c3ccccc3)[C@@H]2SC1	/	i	/	/
Cc1oc(-c2ccccc2NC(=O)c2ccsc2)nc1CN(C)CC1CC=CCC1 (stereo not drawn)	/	i	/	/
CCOC(=O)c1sc(N(Cc2ccccc2)C(=O)COC(=O)c2ccccc2O)nc1C	23%	i	2%	-1%
COCCCN(C(=S)Nc1cc(Cl)cc(Cl)c1)C(C)c1ccccn1 (stereo not drawn)	/	i	16µM*	?
COc1ccc(C2CC(c3ccccc3Br)=NN2c2ccc(S(N)(=O)=O)cc2)cc1 (stereo not drawn)	?	i	13µM*	?
O=C(Nc1ccc2[nH]c(=O)[nH]c2c1)c1ccc([N+](=O)[O-])o1	-6%	?	-30%	11µM*
CCN(CC)CCCNC(=O)c1cc2c(-c3ccc(Cl)cc3)nn(C)c2s1	25µM*	/	-93%	?
Cc1ccccc1-c1ccc(CN2CCc3nnc(C(NS(C)(=O)=O)C(C)C)n3CC2)cc1 (stereo not drawn)	/	i	/	/
CCc1ccc(-n2c(=O)c3cccnc3n2CC(=O)Nc2ccccc2C(F)(F)F)cc1	/	/	11µM*	?
COc1ccc(Nc2c3c(nc4ccccc24)CCCC3)cc1OC	?	i	-12%	?
COC(=O)C1CCN(Cc2ccc3c(c2)CN(C(=O)c2ccnn2C)CCO3)CC1	/	i	/	/
O=C1NN=C(c2ccc(Cl)cc2)CC1c1cccc(Br)c1 (stereo not drawn)	-30%	i	-14%	10µM*
O=C(N/N=C/c1cccc([N+](=O)[O-])c1)c1c[nH]c2ccccc12	17%	i	-27%	-9%
